# Experimental data published in PubChem BioAssay AID720580 (National Center for Advancing Translational Sciences (NCATS), 2013).
# Screen size: about 330,000 compounds; about 1,500 (0.45%) were called active. Roughly 6% stayed inconclusive and do not appear here. Calls come from the whole dose curve; tested in A549 cells. The entries come from a sample that favours actives as a whole. A call without a number means that no potency is given here.
# Experiment: qHTS for Stage-Specific Inhibitors of Vaccinia Orthopoxvirus: Venus Reporter Primary qHTS; note: nearly all actives have a fitted effect of over 30% in size
# Settings: Vaccinia virus Venus reporter expression, fluorescence; series mostly up to 36.5 µM
# Potency is the fitted concentration of half-maximal effect.
row,SMILES,Potency
1,COc1cc2c(cc1OC)CN(CC(=O)Nc1ccc(F)cc1)CC2,inactive
2,CCCCCn1nnnc1C1c2ccccc2C(=O)N1Cc1ccco1 (stereo unspecified),inactive
3,CCCCC(CCCC)c1ccc(C=Nc2ccc(/C=C/c3ccnc4ccccc34)cc2)cc1,inactive
4,Cc1csc(NCC(=O)c2c[nH]c3ccccc23)n1,inactive
5,CCOC(=O)C1CCCN(C(=O)/C=C/c2ccc(OC)cc2)C1 (stereo unspecified),inactive
6,COc1c(Cl)cc(Cl)cc1C(=O)Nc1cccc2cccnc12,inactive
7,CN(C)c1ccc(/C=C/c2sc3ccccc3[n+]2C)cc1,inactive
8,O=C(Nc1ccccc1Cl)O/N=C(/c1ccccc1)c1ccccn1,inactive
9,O=C(CCC(=O)N/N=C/c1ccc(Br)o1)N/N=C/c1ccc(Br)o1,inactive
10,O=Cc1cn(-c2ccccc2)nc1-c1ccccn1,inactive
11,CCCC[C@@H]1CN=C(N)N1CCc1cccc(F)c1,inactive
12,COc1ccc(C(NC(=O)C2CCN(CCCc3ccccc3)CC2)c2cccs2)cc1 (stereo unspecified),inactive
13,COC(=O)NC1(C(F)(F)F)NC(=O)N(C2CCCCC2)C1=O (stereo unspecified),inactive
14,COc1ccc(OC)c(NC(=O)c2sc3nc(C)cc(C)c3c2N)c1,inactive
15,O=C(NC1(C(F)(F)F)NC(=O)N(C2CCCCC2)C1=O)c1ccco1 (stereo unspecified),inactive
16,CCCc1ccc(OCc2ccc(C(=O)N/N=C/c3cccc([N+](=O)[O-])c3)o2)c(OC)c1,7.08 µM (active)
17,COc1ccc(OC)c(NC(=O)C2(C)CCN2C(=O)Cc2ccccc2)c1 (stereo unspecified),inactive
18,CS(=O)c1ccc(/C=C2\C=Cc3ccccc32)cc1 (stereo unspecified),inactive
19,Cc1cccc(NC(=O)c2nnn(-c3cccc(C(F)(F)F)c3)c2N)c1,inactive
20,N#Cc1cccc(NC(=O)c2cc(C3CCCCN3C(=O)CCc3ccccc3)on2)c1 (stereo unspecified),inactive
21,N=C1c2ccccc2-c2ccccc21,inactive
22,C#CCOCCOCCOCCNc1nc(N2CCN(C(=O)CCCCCCCCCCNC(=O)[C@H]([C@@H](C)CC)n3cc(CCCCN=C(N)N)nn3)CC2)nc(N2CCN(C(=O)CCCCCCCCCCNC(=O)[C@H](CO)n3cc(CCCSC)nn3)CC2)n1,15.8 µM (active)

row,SMILES,Potency
1,Cc1ccc(C(=O)O)cc1NC(=O)c1ccc(Cn2nc(C)c(Cl)c2C)o1,inactive
2,CCOC(=O)N1C(=O)C[C@](Sc2ccc(C)cc2)(C(=O)OC)[C@H]1c1ccccc1,inactive
3,O=C(c1cnn2c1NC(=C1CC1)C=C2C(F)F)N1CCc2ccccc2C1,inactive
4,O=C1Nc2ccccc2NC(c2ccc3c(c2)OCO3)=C1N(Cc1ccc(F)cc1)C(=O)c1ccco1,inactive
5,O=C(CSc1nc2ccccc2[nH]1)Nc1nc(-c2ccccc2)c(-c2ccccc2)o1,inactive
6,COc1ccc(NC(=O)c2cnc(NS(=O)(=O)c3ccccc3)nc2)cc1,inactive
7,C/C=C/NNC(=O)Cc1ccc(OC)cc1,10 µM (active)
8,CC(C)C[C@H]1CN([C@@H](Cc2ccccc2)CN2CCC[C@@H]2CN2C(=O)C(=O)NC[C@@H]2Cc2ccc(O)cc2)C(=O)C(=O)N1CCc1ccccc1,inactive
9,CC(CCC(=O)O)C1CCC2C3C(O)C[C@@H]4CC(O)CC[C@@]4(C)C3CC[C@@]12C (stereo partly specified),inactive
10,COc1ccc2c(C(=O)c3ccc(C)cc3)n(CCC(N)=O)[n+]([O-])c2c1,inactive
11,COC1=C(N2CCOCC2)C(=O)c2ccccc2C1=O,inactive
12,NCCCCC(C(=O)O)N(C(=O)OCc1ccccc1)C(=O)OCc1ccccc1 (stereo unspecified),inactive
13,COc1cccc(-c2nc(Nc3ccncc3)c3ccccc3n2)c1,inactive
14,C=C(C)C(=O)O[C@H]1C/C(C)=C\C(=O)/C=C(\C)[C@H](O)[C@@H]2OC(=O)C(=C)[C@@H]21,10 µM (active)
15,CCOc1ccc(-c2cc(C(=O)N/N=C/c3ccc(O)cc3)c3ccccc3n2)cc1,inactive
16,Cc1nc2c(OCc3ccc(Cl)cc3)cccn2c1N(C)Cc1cccs1,inactive
17,COc1ccc(CCNC(=O)CCc2ccccc2O)cc1OC,inactive
18,Cc1cc2nc(-c3ccc(Cl)cc3)c(Cc3cccc(F)c3)n2c(C)c1Br,inactive
19,CC(C)Oc1c(Br)cc(Br)cc1/C=N/NC(N)=S,5.01 µM (active)
20,O=S1(=O)CC(N2CCN(Cc3ccccc3F)CC2)CN1Cc1cn(Cc2ccccc2)nn1 (stereo unspecified),inactive
21,CN(C)c1ccc(/C=N\Nc2ccc([N+](=O)[O-])cc2[N+](=O)[O-])cc1Cl,inactive
22,NC(c1ccccc1)c1csc(NC(=O)Nc2cccc(C(F)(F)F)c2)n1 (stereo unspecified),11.2 µM (active)

row,SMILES,Potency
1,O=S(=O)(Nc1n[nH]c(C(F)(F)F)n1)c1ccccc1,inactive
2,COc1ccc(C(O)C(O)(C(=O)OC(C)C)c2ccc(C)cc2)cc1 (stereo unspecified),inactive
3,COC(=O)C1(C(=O)OC)C[C@H](c2ccccc2)N(Cc2ccccc2OC)[C@@H]1c1ccccc1,inactive
4,CCOc1ccc(NC(=O)CSc2nnc3c(n2)[nH]c2ccc(S(=O)(=O)N4CCOCC4)cc23)cc1,inactive
5,COC(=O)c1ccc(NC(=O)CSc2nnc(C3CC3)n2C)cc1,inactive
6,CC1(C)OC(=O)C2=C(C[C@@H](C3CC3)O[C@H]2CCc2cccc(Cl)c2)O1,inactive
7,CCOC(=O)N1CCN(C(=O)C[C@@H]2C[C@@]3(C(=O)OC)CCCCC=C3N(CCC3=CCCCC3)C2=O)CC1,inactive
8,Cc1ccc(Cc2c(-c3ccco3)nc3ccc(Cl)cn23)cc1,inactive
9,COc1ccc(C(C)(NC(C)=O)c2nc(-c3ccc(S(C)(=O)=O)cc3)cs2)cc1 (stereo unspecified),inactive
10,CCc1oc(-c2ccc(OC)cc2)c(C(=O)OCCCCCO)c1C(C)OCCO (stereo unspecified),inactive
11,CC(C)(C)c1ccc(C(=O)C[n+]2cccc3cc(Cl)ccc32)cc1,inactive
12,COc1ccc(CS(=O)/C(Cl)=C(/Cl)C(=O)Nc2ccc(OC)nc2)cc1 (stereo unspecified),5.62 µM (active)
13,COc1c(O)ccc2c1CN1CCc3cc4c(cc3C1C2)OCO4 (stereo unspecified),11.2 µM (active)
14,COc1cccc(OCc2nnc3n2N=C(c2ccccc2)C(CC(=O)O)S3)c1 (stereo unspecified),inactive
15,COc1ccc(-c2csc(C(O)c3cccc(Cl)c3)n2)cn1 (stereo unspecified),inactive
16,CC(=O)/C(=N\Nc1ccc(Cl)cc1Cl)Sc1cccc2cccnc12,10 µM (active)
17,CN(CC(=O)O)C(=O)c1ccccc1,inactive
18,CN(C)CCNC(=O)c1ccc(Cl)c2cc3ccccc3nc12,4.47 µM (active)
19,CC1(C(=O)O)CCCN(C(=O)/C=C/c2ccccc2)C1 (stereo unspecified),inactive
20,S=C(c1ccccc1)N1CCCC1,inactive
21,Fc1ccc2[nH]c3c(N4CCN(Cc5ccc6c(c5)OCO6)CC4)ncnc3c2c1,6.31 µM (active)
22,CCOc1ccc(/C=N\NC(=O)c2c(C)nc3cc(C)ccn23)cc1,inactive
